# From the supplement of paper PMC6555819
# Assays:
# Experiment in all cases: PBM binding z-score (relative to random genomic background probes); higher = stronger binding; sequences stand for … in GC…GCGATTGACAGCGTAGAATGAAGG
# [1] = tested on: FXR:RXRa (NR concentration 270 nM, RXRa partner concentration 90 nM)
# Method in brief: (§1)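 Custom Agilent 4×180K protein-binding microarrays carried double-stranded probes, each with a 34-nt variable region. These regions held direct-repeat seeds, single-nucleotide variants, half-site ablations and random human genomic background sequences. Ligand-free nuclear receptor dimers were incubated on the arrays for 1 h, antibodies against each partner (one per run) detected binding, and scanned fluorescence was regression-normalized. Binding z-scores take the random background probes as reference.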
# [2] = tested on: LXRa:RXRa (NR concentration 270 nM, RXRa partner concentration 90 nM)
# Method in brief: as §1
# [3] = tested on: LXRa homodimer (NR concentration 270 nM)
# Method in brief: as §1
# [4] = tested on: LXRb:RXRa (NR concentration 270 nM, RXRa partner concentration 90 nM)
# Method in brief: as §1
# [5] = tested on: LXRb homodimer (NR concentration 270 nM)
# Method in brief: as §1
# [6] = tested on: PPARa:RXRa (NR concentration 270 nM, RXRa partner concentration 90 nM)
# Method in brief: as §1
# [7] = tested on: PPARg:RXRa (NR concentration 180 nM, RXRa partner concentration 90 nM)
# Method in brief: as §1
# [8] = tested on: PPARg:RXRa 270nM:90nM, anti-RXR (NR concentration 270 nM, RXRa partner concentration 90 nM)
# Method in brief: as §1
# [9] = tested on: PPARg:RXRa 30nM:10nM, anti-RXR (NR concentration 30 nM, RXRa partner concentration 10 nM)
# Method in brief: as §1
# [10] = tested on: PPARg:RXRa 90nM:30nM, anti-RXR (NR concentration 90 nM, RXRa partner concentration 30 nM)
# Method in brief: as §1
# [11] = tested on: PPARg:RXRa DBDmut IVT, anti-RXR (DBD mutation: RXRa K156A/R161A, NR concentration 270 nM, RXRa partner concentration 90 nM)
# Method in brief: as §1
# [12] = tested on: PPARg:RXRa IVT, anti-PPARg (NR concentration 270 nM, RXRa partner concentration 90 nM)
# Method in brief: as §1
# [13] = tested on: PPARg DBDmut:RXRa IVT, anti-PPARg (DBD mutation: PPARg1 K132A/R137A, NR concentration 270 nM, RXRa partner concentration 90 nM)
# Method in brief: as §1
# [14] = tested on: PPARg DBDmut IVT, anti-PPARg (DBD mutation: PPARg1 K132A/R137A, NR concentration 270 nM)
# Method in brief: as §1
# [15] = tested on: PPARg homodimer (NR concentration 180 nM)
# Method in brief: as §1
# [16] = tested on: PXR:RXRa (NR concentration 270 nM, RXRa partner concentration 90 nM)
# Method in brief: as §1
# [17] = tested on: PXR homodimer (NR concentration 270 nM)
# Method in brief: as §1
# [18] = tested on: RARa:RXR (NR concentration 270 nM, RXRa partner concentration 90 nM)
# Method in brief: as §1
# [19] = tested on: RARa homodimer (NR concentration 270 nM)
# Method in brief: as §1
# [20] = tested on: RARb:RXRa (NR concentration 270 nM, RXRa partner concentration 90 nM)
# Method in brief: as §1
Sequence,PBM binding z-score [1],PBM binding z-score [2],PBM binding z-score [3],PBM binding z-score [4],PBM binding z-score [5],PBM binding z-score [6],PBM binding z-score [7],PBM binding z-score [8],PBM binding z-score [9],PBM binding z-score [10],PBM binding z-score [11],PBM binding z-score [12],PBM binding z-score [13],PBM binding z-score [14],PBM binding z-score [15],PBM binding z-score [16],PBM binding z-score [17],PBM binding z-score [18],PBM binding z-score [19],PBM binding z-score [20]
CGTCCAAGTTCAAAGGTCAGTGAAGAGATGACGG,6.81,5.86,2.94,4.98,1.4,5.95,6.58,6.54,4.28,6.22,0.396,2.79,0.887,0.712,4.76,6.79,4.04,7.83,2.04,5.11
CCTAGTTGATCAGGAGGTCACACACCGGATATGA,3.48,3.95,3.16,3.71,1,4.19,2.24,2.78,1.24,1.99,0.771,2.22,0.83,0.641,4.38,4.62,1.79,5.02,2.57,3.46
TGAATGAGGTAATAAGATCAGGGAACGTTGCAAA,-0.101,-0.238,-0.404,-0.279,-0.0513,0.529,0.563,0.725,0.309,0.427,0.356,1.03,0.129,-0.853,-0.59,-0.275,-0.242,-0.0415,-0.474,-0.231
TCTTCTAGATCAAGCAGGTTAAGAAAGCCTGAGT,0.122,0.597,-0.208,0.619,-0.0275,0.769,-0.479,1.7,3.16,2.53,1.76,0.683,0.767,0.698,0.504,0.69,0.108,0.523,-0.00815,0.276
CCTGCTAGCTCAATGGTCAGCTAAAGCAGCTCGC,-0.674,-0.624,-0.571,-0.457,-0.691,-0.408,-0.805,-0.234,-0.854,-0.539,-0.172,-0.705,-1.42,-1.42,-0.534,-0.568,-0.761,-0.44,-0.89,0.0479
CTCGAAAGGTCGGTTGAGATGAGTATACGGATAA,1.6,1.27,0.0638,1.32,-0.0369,2.34,0.617,0.887,0.602,0.615,-0.21,0.247,0.456,0.37,0.803,1.01,0.26,1.37,0.533,2.86
